Entries with a potency or affinity are not part of this list.
Assays:
Klebsiella pneumoniae = settings: Concentration 32 ug.mL-1;; ASSAY_TEST Inhibition of Bacterial Growth; detection method Absorption (OD600); MEDIA CAMHB; plate type 384well; NBS; CORNING #3640; time 18 hr
Candida albicans = settings: Concentration 32 ug.mL-1; ASSAY_TEST Inhibition of Fungal Growth; detection method Absorption (OD530)
Cryptococcus neoformans = settings: Concentration 32 ug.mL-1; ASSAY_TEST Inhibition of Fungal Growth; detection method Resazurin; Absorption (OD600-OD570); plate type 384well; NBS; CORNING #3640

Row | Structure (SMILES) | Inhibition (Klebsiella pneumoniae) [%] | Inhibition (Candida albicans) [%] | Inhibition (Cryptococcus neoformans) [%]
1 | COc1ccc(N(Cc2ccc(OC)c(F)c2)S(=O)(=O)c2ccc3nncn3c2)cc1 | 12.76 | 2.89 | 0.06
2 | CCc1nnc2c(SCC(=O)Nc3ccccc3Br)nc3ccccc3n12 | 11.72 | 2.39 | -22.99
3 | CCc1nnc2c(SCC(=O)Nc3ccc(C(=O)OC)cc3)nc3ccccc3n12 | 5.41 | 4.91 | -21.71
4 | O=C(Cn1nc2c3cc(-c4ccc(Cl)cc4)nn3ccn2c1=O)N1CCN(c2ccccc2)CC1 | 10.64 | 0.94 | -23.41
5 | Cc1cc(C)c(NC(=O)Cn2nc3ccc(-c4ccc(C)c(C)c4)nn3c2=O)c(C)c1 | -8.22 | 0.76 | -13.99
6 | COCCCNC(=O)CSc1nnc2c(=O)n(Cc3ccc(F)cc3)ccn12 | 13.69 | 2.6 | -25.66
7 | Cc1ccc(N(Cc2ccccc2)S(=O)(=O)c2ccc3nncn3c2)cc1F | 4.64 | 0.48 | -7.94
8 | CC(=O)c1ccc(N2CCN(C(=O)CCc3nnc4c5cc(-c6ccccc6)nn5ccn34)CC2)cc1 | 14.87 | 3.08 | -8.28
9 | COc1ccc(NC(=O)Cn2nc3c4cc(-c5ccc(OC)cc5)nn4ccn3c2=O)cc1 | 12.45 | 2.73 | -13.09
10 | O=C(Cn1nc2c(N3CCOCC3)nc3ccccc3n2c1=O)NCc1ccccc1Cl | -0.61 | 6.61 | -3.24
11 | Cc1ccc(CNC(=O)Cn2nc3c(Sc4ccc(C)cc4C)nccn3c2=O)cc1 | 3.93 | 2.64 | -16.78
12 | O=C(Cn1nc2n(CCc3ccccc3)c(=O)c3ccccc3n2c1=O)Nc1ccc2c(c1)OCO2 | 5.15 | 15.71 | -16.57
13 | COC(=O)c1ccccc1NC(=O)Cn1nc2c(Oc3cccc(OC)c3)nccn2c1=O | -16.2 | 1.71 | -7.59
14 | CCOC(=O)c1ccccc1NC(=O)Cn1c(=O)c2nnc(C(C)C)n2c2ccccc21 | 12 | 1.04 | -21.33
15 | Cc1cc(Br)ccc1NC(=O)Cn1nc2c(Sc3cccc(F)c3)nccn2c1=O | 4.98 | 6.11 | -9.53
16 | CC(C)CCNC(=O)Cn1nc2n(Cc3cccs3)c(=O)c3sccc3n2c1=O | 6.63 | -0.58 | -17.23
17 | Cc1cc2nn(CC(=O)Nc3ccc(F)cc3)c(=O)n2c(Nc2ccccc2C)n1 | 4.2 | 1.24 | -11.54
18 | O=C(Cn1nc2c(Oc3ccccc3)nc3ccccc3n2c1=O)Nc1ccc2c(c1)OCO2 | 4.55 | 16.43 | -9.27
19 | CN(C)C(=O)CSc1nnc2c(=O)n(-c3ccc(F)cc3)ccn12 | 10.89 | 3.85 | -5.4
20 | Cc1cc(C)c(NC(=O)Cn2nc3c(SC4CCCCC4)nccn3c2=O)c(C)c1 | 10.47 | 13.47 | -24.78
21 | COc1cc(OC)c(NC(=O)Cn2nc3ccc(Sc4ccc(C)cc4)nn3c2=O)cc1Cl | -1.47 | 29.33 | -7.45
22 | Cc1cc(C)cc(N(Cc2cc(F)cc(F)c2)S(=O)(=O)c2cccn3c(C)nnc23)c1 | 11.7 | 0.35 | -11.73
23 | CCCCOc1ccc(-c2cc3c4nnc(SCC(=O)Nc5c(C)cccc5C)n4ccn3n2)cc1 | 2.94 | 28.25 | -13.35
24 | CCc1ccccc1NC(=O)Cn1nc2n(C)c(=O)c3c(c(-c4ccccc4)cn3C)n2c1=O | 1.01 | 6.61 | -4.79
25 | Cc1cccc(NC(=O)Cn2c(=O)c3nnc(C(C)C)n3c3ccccc32)c1 | 2.46 | 0.3 | -17.48
26 | Cc1ccc(CN(c2ccc(F)cc2)S(=O)(=O)c2ccc3nnc(C)n3c2)cc1 | -1.29 | 5.66 | -6.24
27 | Cc1ccccc1N1CCN(c2nccn3c(=O)n(CC(=O)NCc4cc(F)cc(F)c4)nc23)CC1 | 4.01 | 0.32 | -4.76

Reference: ChEMBL document CHEMBL4513146, “CO-ADD screening of Karazin Kharkiv National University (Ukraine) compounds”
